From PubChem BioAssay
“And” between values parts separate entries of the source, which are not always exact repeats. Equal values may be shown once. Records with an inconclusive call do not appear. The source made the active and inactive calls. Unless noted, cut-off not given; nearly all actives show AC50 up to about 30 µM.

How the values were obtained:
[1] = growth inhibition of DIPG glioma cells, dose response, cell-based, SU-DIPG-XIII, MIPE4.0, CellTiter-Glo, qHTS (AID 1347061; cut-off not given, nearly all actives have AC50 up to about 37 µM;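 further: cells exposed to compound for 48 hours before readout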); conditions: SU-DIPG-XIII viability, CellTiter-Glo ATP luminescence
[2] = growth inhibition of DIPG glioma cells, dose response, cell-based, JHH-DIPG-1, MIPE4.0, CellTiter-Glo, qHTS (AID 1347062; cut-off not given, nearly all actives have AC50 up to about 27 µM); conditions: JHH-DIPG-1 viability, CellTiter-Glo ATP luminescence
[3] = SU-DIPG-VI glioma cell viability, MIPE4.0 library, CellTiter-Glo luminescence, qHTS (AID 1347066); conditions: CellTiter-Glo ATP luminescence;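 further: cells exposed to compound for 48 hours before readout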
[4] = sensitizers of A549 cells to miR-34 induction, primary screen, imaging, A549 dox-inducible miR-34, nuclei and caspase counts (AID 1347080;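 active means compounds whose cell count with miR-34 switched on is under 0.7 times the count with it off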); conditions: A549 miR-34 inducible, Hoechst nuclei count, 48 h
[5] = survival rescue of mitochondrial mutant cells in low glucose, primary screen, MELAS cybrids, Rieske KO mouse fibroblasts, CellTiter-Glo (AID 1508586;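 active means mean z-score across replicates of 1.96 or higher in either the MELAS or the Rieske mutant cell line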;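 further: z relative to plate mean and SD of compound and empty wells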)
[6] = growth inhibition of DIPG glioma cells, dose response, cell-based, SU-DIPG-IV, MIPE4.0, CellTiter-Glo, qHTS (AID 1347063); conditions: SU-DIPG-IV viability, CellTiter-Glo ATP luminescence;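 further: compound exposure lasted 48 hours before the viability readout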
[7] = viability loss in pontine glioma line – cell-based, SU-DIPG-XXV, MIPE5.0, CellTiter-Glo, qHTS, dose response (AID 1347065; cut-off not given, nearly all actives have AC50 up to about 26 µM;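 further: cells exposed to compound for 48 hours before ATP readout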); conditions: CellTiter-Glo ATP luminescence
[8] = modifiers of HSF1 nuclear foci, imaging, Selleck Cancer Library (AID 1347162; in the data active means plate-normalised HSF1 focus index below about 0.46); conditions: human cells, at 10 µM; SSMD: measured here: HSF1 foci SSMD mean; cell count: measured here: cell number; plate-normalised HSF1 focus index: stronger effect = lower value
[9] = SU-DIPG-XXV glioma cell viability, MIPE5.0 library, qHTS (AID 1347068; cut-off not given, nearly all actives have IC50 up to about 30 µM;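 on IC50: cells exposed to compound for 48 hours before viability readout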)
[10] = JHH-DIPG-1 glioma cell viability, MIPE5.0 library, CellTiter-Glo luminescence, qHTS (AID 1347067; cut-off not given, nearly all actives have AC50 up to about 26 µM;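 further: cells exposed to compound for 48 hours before readout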); conditions: JHH-DIPG-1 glioma viability, CellTiter-Glo ATP luminescence
[11] = LFS_MB_P medulloblastoma growth inhibition, cell-based, chromothripsis tumors, cisplatin or BGB combos (AID 1671449; in the data active means inhibition above about 80%;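 further: cells exposed for 96 hours; 0% = vehicle DMSO and 100% = killing by high DMSO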); conditions: LFS_MB_P medulloblastoma cells
[12] = HDN33 neuroblastoma growth inhibition, cell-based, chromothripsis tumors, cisplatin or BGB combos (AID 1671450; in the data active means inhibition above about 80%;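 further: cells exposed to compound for four days; 0% = vehicle DMSO and 100% = cell killing by high DMSO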); conditions: HDN33 neuroblastoma cells, stronger effect = higher value
[13] = ICB984 medulloblastoma cell growth inhibition, synergistic combos for chromothripsis tumors, cisplatin or BGB combos (AID 1671451; call rule not given here;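 further: cells exposed for 96 hours before readout; 0% = vehicle DMSO and 100% = killing by high DMSO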); conditions: ICB984 medulloblastoma cells, drug combinations, stronger effect = higher value
[14] = stronger effect = lower value, cell number ratio, induced over uninduced
[15] = measured here: relative caspase fold change +Dox/-Dox
[16] = measured here: total cells with miR-34 induction, stronger effect = lower value
[17] = measured here: total cells without miR-34 induction
[18] = MELAS cybrid survival, CellTiter-Glo 48 h, stronger effect = higher value
[19] = Rieske KO mouse fibroblast survival, CellTiter-Glo 72 h

Q: Which outcome [1] does the source give for CC(C)CN(C[C@@H](O)[C@H](Cc1ccccc1)NC(=O)O[C@H]1CCOC1)S(=O)(=O)c1ccc(N)cc1 here?
A: Its outcome is “inactive”.

Q: What about the outcome [2] of the same compound?
A: The outcome was “inactive”.

Q: What about the outcome [3] of the same compound?
A: The outcome was “inactive”.

Q: What about the fold change [4, 14] of the same compound?
A: Its fold change is 0.871 (inactive).

Q: And the fold change [4, 15]?
A: The fold change was 1.32.

Q: What about the cell count [4, 16] of the same compound?
A: Its cell count is 8920.

Q: And the cell count [4, 17]?
A: The cell count was 10200.

Q: And the z-score [5, 18]?
A: Its z-score is -0.00484 (inactive).

Q: And the z-score [5, 19]?
A: The z-score was -0.0373.

Q: With CC(=O)N1CCN(c2ccc(OCc3nn(C)c(C)c3-c3cccc4c(CCCOc5cc(C)c(Cl)c(C)c5)c(C(=O)O)n(Cc5cccnc5)c34)cc2)CC1 as the compound, how does the outcome [1] read?
A: Its outcome is “inactive”.

Q: What about the AC50 [6] of the same compound?
A: Its AC50 is 23.5 µM (active).

Q: And the AC50 [3]?
A: Its AC50 is 20.9 µM (active).

Q: What does the source list for N#Cc1ccc(NC(=O)Nc2ccccc2Br)c2n[nH]nc12?
A: outcome [1]: inactive; outcome [7]: inactive; SSMD [8]: -0.0129; cell count [8]: 7440; plate-normalised HSF1 focus index [8]: 1 (inactive)

Q: Which AC50 [1] does the source give for CN(C[C@@H]1COCCO1)S(=O)(=O)Nc1ccc2ccc3ncc(-c4cnn(C)c4)cc3c(=O)c2c1 here?
A: The AC50 was 2.64 µM (active).

Q: What about the AC50 [7] of the same compound?
A: Its AC50 is 2.09 µM (active).

Q: What about the outcome [3] of the same compound?
A: Its outcome is “inactive”.

Q: And the IC50 [9]?
A: Its IC50 is 3.32 µM (active).

Q: Which outcome [1] does the source give for C/C=C(/C)C(=O)O[C@H]1C(C)=C[C@]23C(=O)[C@@H](C=C(CO)[C@@H](O)[C@]12O)[C@H]1[C@@H](C[C@H]3C)C1(C)C here?
A: Its outcome is “inactive”.

Q: What about the AC50 [3] of the same compound?
A: Its AC50 is 20.9 µM (active).

Q: What does the source list for Cc1coc2c1C(=O)C(=O)c1c-2ccc2c(C)cccc12?
A: outcome [1]: inactive; outcome [2]: inactive; fold change [4, 14]: 0.847 (inactive); fold change [4, 15]: 1.93; cell count [4, 16]: 7470; cell count [4, 17]: 8830; z-score [5, 18]: -0.324 (inactive); z-score [5, 19]: -1

Q: What does the source list for Cc1cn2c(-c3cn[nH]c3)cnc2c(Nc2ccc(C(=O)N3CCNCC3)cc2F)n1?
A: AC50 [1]: 23.5 µM (active); AC50 [3]: 18.7 µM (active)

Q: For CC(=O)O[C@@]12CO[C@@H]1C[C@H](O)[C@@]1(C)C(=O)[C@H](O)C3=C(C)[C@@H](OC(=O)C(O)[C@@H](NC(=O)OC(C)(C)C)c4ccccc4)C[C@@](O)([C@@H](OC(=O)c4ccccc4)[C@H]21)C3(C)C (stereo not given in full), which outcome [1] is on record?
A: Its outcome is “inactive”.

Q: And the outcome [6]?
A: The outcome was “inactive”.

Q: And the outcome [3]?
A: The outcome was “inactive”.

Q: Which results are given for CCOC(=O)N1c2ccc(C(F)(F)F)cc2[C@@H](N(Cc2cc(C(F)(F)F)cc(C(F)(F)F)c2)C(=O)OC)C[C@H]1CC?
A: outcome [1]: inactive; outcome [3]: inactive; outcome [10]: inactive; outcome [9]: inactive

Q: With CC(C)(C)OC(=O)Nc1ccc(-c2cc(C(=O)NCCCCCCC(=O)NO)no2)cc1 as the compound, how does the AC50 [1] read?
A: The AC50 was 13.2 µM (active).

Q: And the AC50 [6]?
A: Its AC50 is 2.64 µM (active).

Q: And the AC50 [7]?
A: The AC50 was 2.95 µM (active).

Q: What about the AC50 [10] of the same compound?
A: Its AC50 is 3.72 µM (active).

Q: What about the fold change [4, 14] of the same compound?
A: Its fold change is 1.08 (inactive).

Q: What about the fold change [4, 15] of the same compound?
A: The fold change was 1.18.

Q: And the cell count [4, 16]?
A: The cell count was 3170.

Q: And the cell count [4, 17]?
A: Its cell count is 2940.

Q: What about the SSMD [8] of the same compound?
A: Its SSMD is -0.325.

Q: And the cell count [8]?
A: The cell count was 7020.

Q: What about the plate-normalised HSF1 focus index [8] of the same compound?
A: The plate-normalised HSF1 focus index was 0.983 (inactive).

Q: And the inhibition ([11]; at 0.5 µM, stronger effect = higher value)?
A: The inhibition was -18.3% (inactive) and -10.4% (inactive).

Q: What about the inhibition ([11]; measured here: combination with BGB IC20, at 0.005 µM) of the same compound?
A: The inhibition was -24.2% and -11.2%.

Q: And the inhibition ([11]; measured here: combination with BGB IC40, at 0.005 µM)?
A: The inhibition was -24.3% and -8.96%.

Q: What about the inhibition ([11]; measured here: combination with BGB IC40, at 0.05 µM) of the same compound?
A: Its inhibition is -25.1% and 5.48%.

Q: What about the inhibition ([11]; measured here: combination with cisplatin, at 0.5 µM, stronger effect = higher value) of the same compound?
A: The inhibition was -19.2% and 23.7%.

Q: What about the inhibition ([11]; measured here: combination with cisplatin, at 5 µM, stronger effect = higher value) of the same compound?
A: The inhibition was 70% and 74.7%.

Q: And the inhibition ([12]; BGB combo, at 5 µM)?
A: The inhibition was 75.4% and 95.4%.

Q: And the inhibition ([12]; at 0.5 µM)?
A: The inhibition was -11.6% (inactive) and 3.28% (inactive).

Q: What about the inhibition ([12]; cisplatin combo, at 5 µM) of the same compound?
A: The inhibition was 84.3% and 99.1%.

Q: And the inhibition ([12]; measured here: with BGB IC20 combination, at 0.5 µM)?
A: The inhibition was -23% and -2.22%.

Q: What about the inhibition ([12]; measured here: with cisplatin IC20 combination, at 0.5 µM) of the same compound?
A: The inhibition was 1.12% and 13.2%.

Q: And the inhibition ([12]; single agent, at 5 µM)?
A: Its inhibition is 86.2% and 98%.

Q: And the inhibition ([13]; BGB IC20 combo, at 0.005 µM)?
A: The inhibition was -9.7% and -9.21%.

Q: And the inhibition ([13]; BGB IC40 combo, at 0.005 µM)?
A: Its inhibition is -27.3% and -46%.

Q: And the inhibition ([13]; BGB IC40 combo, at 0.05 µM)?
A: The inhibition was 38.6% and 39.7%.

Q: And the inhibition ([13]; at 0.5 µM)?
A: Its inhibition is -16.4% (inactive) and -21.9% (inactive).

Q: What about the inhibition ([13]; cisplatin combo, at 0.05 µM) of the same compound?
A: The inhibition was 35.7% and 37.3%.

Q: And the inhibition ([13]; cisplatin combo, at 0.5 µM)?
A: Its inhibition is -28% and -20.5%.

Q: What about the inhibition ([13]; cisplatin combo, at 5 µM) of the same compound?
A: Its inhibition is -41.9% and -70.6%.
